Test results as given in PubChem BioAssay.
Activity calls are given as the source filed them. Unless noted, how the calls were made is not given here.

Tests used:
[1] = anti-His antibody binders, primary screen, artefact control for SMM control protein annotation, biochemical, small-molecule microarray, 635 nm fluorescence (AID 1128); conditions: anti-His Alexa647 antibody binding, higher = more signal;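 further: score merges feature fluorescence with signal-to-noise for each printed compound spot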
[2] = tested on: Human papillomavirus type 1a E7 protein (residues 1-88); assay: HPV1a E7 small-molecule binders, primary screen, biochemical, small-molecule microarray, residues 1-88, 635 nm (AID 1129); conditions: small-molecule microarray binding, fluorescence 635 nm; higher = more signal
[3] = target: Focal adhesion kinase 1 (Homo sapiens) (UniProt Q05397); assay: small-molecule microarray binders of FAK, primary screen, biochemical, 635/667 nm fluorescence, BSA, DTT (AID 1130); conditions: PTK2 binding, 635 nm fluorescence, higher = more signal;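 further: composite of spot emission at 667 nm and signal to noise over triplicate slides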
[4] = tested on: Fibrinogen (Alexa647-labelled); assay: fibrinogen binders on compound microarrays, profiling panel, artefact control for SMM control-protein annotation, biochemical, small-molecule microarray, 635/667 nm fluorescence (AID 1131); conditions: fibrinogen-A647 binding fluorescence, higher = more signal;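 further: z-score merges 667 nm fluorescence with per-spot signal-to-noise over triplicate slides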
[5] = target: Follistatin (Homo sapiens) (UniProt P19883); assay: follistatin binders on small-molecule microarrays, primary screen, biochemical, small-molecule microarray, 635/667 nm fluorescence (AID 1132); conditions: FST binding, 635 nm fluorescence, higher = more signal
[6] = target: Fibroblast growth factor 2 (Homo sapiens) (UniProt P09038); assay: FGF2 binders on small-molecule microarrays, primary screen, biochemical, small-molecule microarray, 635/667 nm fluorescence (AID 1133); conditions: small-molecule microarray binding, FGF2, fluorescence 635/667; higher = more signal
[7] = mitochondrial membrane potential change in A549 cells, profiling panel, cell-based, JC-1 fluorescence, basal, 24 h, 100 nL (AID 1138); conditions: higher = more signal;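 further: A549 lung adenocarcinoma cells under basal conditions with no added stimulus; test concentration not given here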
[8] = tested on: Lefty1; assay: Lefty1 binders on small-molecule microarrays, primary screen, biochemical, small-molecule microarray, 635/667 nm fluorescence (AID 1139); conditions: small-molecule microarray binding, fluorescence 635/667; higher = more signal
[9] = tested on: wheat germ agglutinin (Triticum aestivum), Alexa647-labelled; assay: wheat germ agglutinin binders on compound microarrays, profiling panel, artefact control for SMM control-protein annotation, biochemical, small-molecule microarray, 635/667 nm fluorescence (AID 1140); conditions: WGA-A647 binding, 635 nm fluorescence, higher = more signal;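 further: score merges 667 nm feature emission with signal to noise over triplicate slides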
[10] = target: Luciferin 4-monooxygenase (Photinus pyralis) (UniProt P08659); assay: firefly luciferase enzyme inhibitors, primary screen, biochemical, luminescence, purified enzyme, 2006 set (AID 1141); conditions: SteadyGlo luminescence, 30 min, higher = more signal, called active from +8 up or from −8 down;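 further: cell-free assay with purified firefly luciferase at 100 ng per well in PBS; test concentration not given here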
[11] = tested on: Wnt5a (protein binding on small-molecule microarray); assay: Wnt5a binders on small-molecule microarray, primary screen, biophysical, 635/667 nm fluorescence (AID 1142); conditions: 635 nm fluorescence, higher = more signal;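 further: fluorescence read at 667 nm with signal to noise per printed feature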
[12] = cell viability in Huh7 cells, primary screen, cytotoxicity control for HCV replication inhibitor project, CellTiter-Glo luminescence, basal, 48 h (AID 1143); conditions: Huh7 HCV replicon, higher = more signal, called active from +8 up or from −8 down;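 further: Huh7 hepatoma cells carrying a hepatitis C replication reporter with no stimulus; test concentration not given here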
[13] = P. aeruginosa biofilm formation inhibitors, primary screen, PAO1 strain, BacTiter-Glo luminescence, LB-PBS (AID 1144); conditions: 12 h, higher = more signal
[14] = CREB reporter modulators without forskolin, primary screen, cell-based, PC12, CRE-LacZ reporter, unstimulated (AID 1145); conditions: no forskolin, luminescence, 4.5 h, higher = more signal, called active from +8 up or from −8 down
[15] = CREB reporter modulators under forskolin, primary screen, cell-based, PC12, CRE-LacZ reporter, forskolin-stimulated (AID 1146); conditions: luminescence, 4.5 h, higher = more signal, called active from +8 up or from −8 down;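 further: PC12 cells with 6xCRE LacZ reporter stimulated by forskolin 10 µM; beta-galactosidase reporter signal reflecting CREB driven transcription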
[16] = target: Streptavidin (Streptomyces avidinii) (UniProt P22629); assay: streptavidin binders on small-molecule microarray, primary screen, artefact control for SMM compound annotation, biophysical, 635/667 nm fluorescence (AID 1147); conditions: streptavidin binding, higher = more signal;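 further: signal reflects streptavidin binding to arrayed compounds as a control protein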
[17] = small-molecule binders of probe aInhba, primary screen, biochemical, small-molecule microarray, 635/667 nm fluorescence (AID 1148); conditions: higher = more signal;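 further: score merges 667nm spot fluorescence with signal-to-noise for antibody binding to printed compounds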
[18] = target: Torsin-1A (Homo sapiens) (UniProt O14656); assay: torsin A binders from cell lysate, primary screen, small-molecule microarray, wild-type, 635/667 nm (AID 1149); conditions: COS7 hTOR1A-WT lysate, 635 nm fluorescence, higher = more signal
[19] = target: Torsin-1A (Homo sapiens) (UniProt O14656); assay: small-molecule binders of mutant TOR1A in lysate, primary screen, cell lysate, small-molecule microarray, COS7 lysate, 635/667 nm fluorescence (AID 1150); conditions: COS7 hTOR1A mutant lysate, 635 nm fluorescence, higher = more signal;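 further: score pools 667 nm emission and signal to noise measuring lysate protein binding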
[20] = tested on: Sonic hedgehog protein (Shh); assay: small-molecule binders of Shh protein, primary screen, biochemical, small-molecule microarray, 635/667 nm fluorescence (AID 1151); conditions: small-molecule microarray binding, 635 nm fluorescence; higher = more signal;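 further: Shh protein binding to compounds spotted on small-molecule microarray slides; score combines spot fluorescence intensity with signal-to-noise across triplicate slides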

Sequence of Streptavidin (Streptomyces avidinii) (P22629 whole entry, looked up): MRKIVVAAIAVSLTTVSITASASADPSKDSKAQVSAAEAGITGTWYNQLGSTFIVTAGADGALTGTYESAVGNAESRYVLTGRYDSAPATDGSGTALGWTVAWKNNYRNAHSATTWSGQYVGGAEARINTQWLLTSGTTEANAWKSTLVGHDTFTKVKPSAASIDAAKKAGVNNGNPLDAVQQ
Sequence of Focal adhesion kinase 1 (Homo sapiens) (Q05397 whole entry, looked up): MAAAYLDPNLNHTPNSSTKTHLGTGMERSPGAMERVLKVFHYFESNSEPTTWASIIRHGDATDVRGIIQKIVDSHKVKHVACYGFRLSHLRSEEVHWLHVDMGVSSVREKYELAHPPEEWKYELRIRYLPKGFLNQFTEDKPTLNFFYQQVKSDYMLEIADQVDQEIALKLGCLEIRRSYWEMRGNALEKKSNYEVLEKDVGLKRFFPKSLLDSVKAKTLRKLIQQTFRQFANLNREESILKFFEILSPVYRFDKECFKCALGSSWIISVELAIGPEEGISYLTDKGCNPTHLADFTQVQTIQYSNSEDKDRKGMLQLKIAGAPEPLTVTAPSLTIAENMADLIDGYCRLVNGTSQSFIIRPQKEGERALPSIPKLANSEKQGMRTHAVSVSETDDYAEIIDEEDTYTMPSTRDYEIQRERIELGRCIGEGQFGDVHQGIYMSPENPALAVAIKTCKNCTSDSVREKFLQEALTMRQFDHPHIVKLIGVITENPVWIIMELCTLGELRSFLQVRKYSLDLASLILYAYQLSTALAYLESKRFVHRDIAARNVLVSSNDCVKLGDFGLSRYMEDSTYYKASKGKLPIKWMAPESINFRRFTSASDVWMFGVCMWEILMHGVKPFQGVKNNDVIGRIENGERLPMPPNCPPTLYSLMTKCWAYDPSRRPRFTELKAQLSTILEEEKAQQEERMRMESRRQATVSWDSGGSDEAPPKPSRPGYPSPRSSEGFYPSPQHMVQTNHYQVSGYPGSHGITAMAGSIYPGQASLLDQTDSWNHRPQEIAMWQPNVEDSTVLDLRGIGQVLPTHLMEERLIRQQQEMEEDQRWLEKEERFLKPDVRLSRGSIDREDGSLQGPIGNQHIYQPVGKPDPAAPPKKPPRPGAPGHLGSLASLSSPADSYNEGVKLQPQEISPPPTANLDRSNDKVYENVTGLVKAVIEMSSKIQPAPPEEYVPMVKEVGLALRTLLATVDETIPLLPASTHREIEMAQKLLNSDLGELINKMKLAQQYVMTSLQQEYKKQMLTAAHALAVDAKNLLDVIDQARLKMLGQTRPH
Sequence of Luciferin 4-monooxygenase (Photinus pyralis) (P08659 whole entry, looked up): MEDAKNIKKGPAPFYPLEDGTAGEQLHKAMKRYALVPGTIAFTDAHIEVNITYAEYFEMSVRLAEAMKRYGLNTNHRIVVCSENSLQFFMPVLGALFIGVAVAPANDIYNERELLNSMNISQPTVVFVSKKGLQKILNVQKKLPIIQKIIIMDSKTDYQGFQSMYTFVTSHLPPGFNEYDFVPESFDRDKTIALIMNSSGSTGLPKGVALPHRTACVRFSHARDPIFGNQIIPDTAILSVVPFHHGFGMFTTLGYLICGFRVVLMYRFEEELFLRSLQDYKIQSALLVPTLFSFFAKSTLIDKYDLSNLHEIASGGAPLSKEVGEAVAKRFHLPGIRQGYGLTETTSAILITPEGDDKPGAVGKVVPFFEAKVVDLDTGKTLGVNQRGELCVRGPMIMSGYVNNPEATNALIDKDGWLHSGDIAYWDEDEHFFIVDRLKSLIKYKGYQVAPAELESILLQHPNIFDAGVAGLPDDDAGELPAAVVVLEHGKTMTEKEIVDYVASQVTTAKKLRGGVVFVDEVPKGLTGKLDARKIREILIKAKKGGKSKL
Sequence of Torsin-1A (Homo sapiens) (O14656 whole entry, looked up): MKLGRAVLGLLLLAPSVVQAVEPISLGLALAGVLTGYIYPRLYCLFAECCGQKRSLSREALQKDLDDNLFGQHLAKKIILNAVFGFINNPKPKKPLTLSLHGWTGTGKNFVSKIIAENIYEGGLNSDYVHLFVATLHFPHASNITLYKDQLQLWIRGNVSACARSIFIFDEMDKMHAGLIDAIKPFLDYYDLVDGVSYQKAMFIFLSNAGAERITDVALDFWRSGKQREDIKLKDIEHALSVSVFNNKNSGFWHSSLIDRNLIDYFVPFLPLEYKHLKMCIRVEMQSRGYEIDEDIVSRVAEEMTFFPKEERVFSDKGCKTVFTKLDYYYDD
Sequence of Follistatin (Homo sapiens) (P19883 whole entry, looked up): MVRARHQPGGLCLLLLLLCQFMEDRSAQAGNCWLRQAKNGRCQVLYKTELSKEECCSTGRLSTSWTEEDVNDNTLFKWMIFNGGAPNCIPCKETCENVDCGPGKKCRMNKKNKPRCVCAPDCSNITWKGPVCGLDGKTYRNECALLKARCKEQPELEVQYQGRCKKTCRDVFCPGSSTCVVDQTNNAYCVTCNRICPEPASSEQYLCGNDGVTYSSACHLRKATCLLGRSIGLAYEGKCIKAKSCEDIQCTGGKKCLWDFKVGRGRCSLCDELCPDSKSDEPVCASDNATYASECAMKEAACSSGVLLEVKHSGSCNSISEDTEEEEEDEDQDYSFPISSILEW
Sequence of Fibroblast growth factor 2 (Homo sapiens) (P09038 whole entry, looked up): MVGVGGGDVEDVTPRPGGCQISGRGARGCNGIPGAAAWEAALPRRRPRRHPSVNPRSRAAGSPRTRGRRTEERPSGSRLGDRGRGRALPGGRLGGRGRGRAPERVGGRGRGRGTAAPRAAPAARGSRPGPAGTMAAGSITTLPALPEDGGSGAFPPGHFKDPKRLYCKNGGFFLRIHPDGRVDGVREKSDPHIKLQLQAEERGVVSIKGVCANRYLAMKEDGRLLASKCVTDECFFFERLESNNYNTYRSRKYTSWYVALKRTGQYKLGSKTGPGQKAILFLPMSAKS

COc1ccccc1CN1C(=O)c2ccccc2[C@@H](C(=O)NCC(F)(F)F)[C@@H]1c1ccc(CO)cc1
composite z-score [1]: 0.218 | composite z-score [2]: 0.993 | composite z-score [3]: 0.391 | composite z-score [4]: 0.532 | composite z-score [5]: 1.06 | composite z-score [6]: 1.05 | z-score [7]: 1.13 | composite z-score [8]: 1.13 | composite z-score [9]: 0.185 | z-score [10]: 0.806 (inactive) | composite z-score [11]: 0.324 | z-score [12]: -1.92 (inactive) | z-score [13]: -1.6 (inactive) | z-score [14]: 0.504 (inactive) | z-score [15]: -1.28 (inactive) | composite z-score [16]: 0.299 | composite z-score [17]: 0.16 | composite z-score [18]: 0.156 | composite z-score [19]: 0.336 | composite z-score [20]: 1.92

N#Cc1ccc(NN2C(C(O)c3cc(C(F)(F)F)cc(C(F)(F)F)c3)C=CC3C(=O)N(c4ccccc4)C(=O)C32)cc1 (stereo not given)
composite z-score [1]: 0.94 | composite z-score [2]: 1.17 | composite z-score [3]: 0.756 | composite z-score [4]: 0.932 | composite z-score [5]: 1.11 | composite z-score [6]: -0.477 | z-score [7]: 0.277 | composite z-score [8]: 0.265 | composite z-score [9]: 1.16 | z-score [10]: -0.514 (inactive) | composite z-score [11]: 0.261 | z-score [12]: -2.24 (inactive) | z-score [13]: -0.875 (inactive) | z-score [14]: 0.822 (inactive) | z-score [15]: -0.389 (inactive) | composite z-score [16]: 1.39 | composite z-score [17]: 0.231 | composite z-score [18]: 1.43 | composite z-score [19]: 1.06 | composite z-score [20]: -0.0099

C#CCCCON=C1C[C@@H](O)[C@@H](O)[C@@H]2[C@@H]3C(=O)N([C@@H](C)c4ccccc4)C(=O)[C@@H]3CC[C@H]12
composite z-score [1]: 0.449 | composite z-score [2]: 0.621 | composite z-score [3]: 0.48 | composite z-score [4]: 0.778 | composite z-score [5]: 0.615 | composite z-score [6]: 0.594 | z-score [7]: -0.887 | composite z-score [8]: 0.535 | composite z-score [9]: 0.203 | z-score [10]: 0.794 (inactive) | composite z-score [11]: -0.216 | z-score [12]: -3.38 (inactive) | z-score [13]: -0.0158 (inactive) | z-score [14]: 2.61 (inactive) | z-score [15]: -0.428 (inactive) | composite z-score [16]: 0.029 | composite z-score [17]: -0.128 | composite z-score [18]: 0.258 | composite z-score [19]: 0.126 | composite z-score [20]: 0.552

COc1cccc([C@H]2Oc3ccc(OC)cc3C(=NOC(C)CN3CCCc4nc(C)c(C)cc43)[C@@H]2O)c1 (stereo not given in full)
composite z-score [1]: 2.41 | composite z-score [2]: 0.857 | composite z-score [3]: 0.394 | composite z-score [4]: -0.712 | composite z-score [5]: 0.073 | composite z-score [6]: 0.125 | z-score [7]: 0.128 | composite z-score [8]: 0.809 | composite z-score [9]: -0.299 | z-score [10]: 0.149 (inactive) | composite z-score [11]: 0.35 | z-score [12]: -0.252 (inactive) | z-score [13]: 1.28 (inactive) | z-score [14]: 2.71 (inactive) | z-score [15]: -0.0145 (inactive) | composite z-score [16]: -0.504 | composite z-score [17]: 0.0442 | composite z-score [18]: 0.433 | composite z-score [19]: 0.27 | composite z-score [20]: 0.478

CC(C)c1ccc(NN2C(C(O)c3ccc4c(c3)OCO4)C=CC3C(=O)N(c4ccccc4)C(=O)C32)cc1 (stereo not given)
composite z-score [1]: 1.57 | composite z-score [2]: 1.19 | composite z-score [3]: 0.477 | composite z-score [4]: 1.04 | composite z-score [5]: 1.02 | composite z-score [6]: -0.146 | z-score [7]: -0.726 | composite z-score [8]: 0.545 | composite z-score [9]: 0.881 | z-score [10]: -1.72 (inactive) | composite z-score [11]: 0.268 | z-score [12]: -0.0997 (inactive) | z-score [13]: -0.505 (inactive) | z-score [14]: 0.629 (inactive) | z-score [15]: -0.0824 (inactive) | composite z-score [16]: 2.14 | composite z-score [17]: 0.125 | composite z-score [18]: -0.0945 | composite z-score [19]: 1.04 | composite z-score [20]: 0.397

O=C1C[C@@H](O)[C@@H](O)[C@@H]2[C@@H]3C(=O)N(c4cccc(Oc5ccccc5)c4)C(=O)[C@@H]3CC[C@@H]12
composite z-score [1]: 0.161 | composite z-score [2]: 0.783 | composite z-score [3]: 0.35 | composite z-score [4]: 0.725 | composite z-score [5]: 0.91 | composite z-score [6]: 0.679 | z-score [7]: 0.844 | composite z-score [8]: 0.661 | composite z-score [9]: 0.428 | z-score [10]: -0.44 (inactive) | composite z-score [11]: 0.111 | z-score [12]: -0.146 (inactive) | z-score [13]: 1.27 (inactive) | z-score [14]: 1.24 (inactive) | z-score [15]: 0.061 (inactive) | composite z-score [16]: 0.251 | composite z-score [17]: 0.0227 | composite z-score [18]: 0.446 | composite z-score [19]: 0.463 | composite z-score [20]: 0.521

Cn1cccc1C(O)C1C=CC2C(=O)NC(=O)C2N1Nc1ccccn1 (stereo not given)
composite z-score [1]: 0.195 | composite z-score [2]: -0.789 | composite z-score [3]: -0.35 | composite z-score [4]: -0.0084 | composite z-score [5]: 0.776 | composite z-score [6]: 0.126 | z-score [7]: -1.96 | composite z-score [8]: 0.097 | composite z-score [9]: 1.03 | z-score [10]: -1.41 (inactive) | composite z-score [11]: 0.0956 | z-score [12]: -3.04 (inactive) | z-score [13]: 0.465 (inactive) | z-score [14]: -0.326 (inactive) | z-score [15]: 0.583 (inactive) | composite z-score [16]: 0.126 | composite z-score [17]: -0.231 | composite z-score [18]: 0.3 | composite z-score [19]: 0.197 | composite z-score [20]: 0.64

COC(=O)[C@@]1(Cc2ccccc2)[C@H]2c3cc(C(=O)N4CCCC4)n(Cc4ccccn4)c3C[C@H]2CN1C(=O)c1ccccc1
composite z-score [1]: 1.81 | composite z-score [2]: 1.26 | composite z-score [3]: 0.846 | composite z-score [4]: 0.412 | composite z-score [5]: 1.24 | composite z-score [6]: 0.354 | z-score [7]: 0.449 | composite z-score [8]: 0.19 | composite z-score [9]: 0.236 | z-score [10]: 1.93 (inactive) | composite z-score [11]: 1.25 | z-score [12]: -1.5 (inactive) | z-score [13]: -1.42 (inactive) | z-score [14]: 0.201 (inactive) | z-score [15]: 1.06 (inactive) | composite z-score [16]: 1.02 | composite z-score [17]: 0.74 | composite z-score [18]: 0.671 | composite z-score [19]: 1.91 | composite z-score [20]: -0.369

CC(CCC(=O)OC[C@H]1O[C@H](C#Cc2ccccc2)C=C[C@@H]1Oc1ccc(C)cc1)=NOC[C@@H](O)[C@H]1O[C@@H]2OC(C)(C)O[C@@H]2[C@H]1O
composite z-score [1]: 0.418 | composite z-score [2]: -0.106 | composite z-score [3]: 0.0116 | composite z-score [4]: -0.38 | composite z-score [5]: -0.382 | composite z-score [6]: -0.448 | z-score [7]: 0.343 | composite z-score [8]: 0.131 | composite z-score [9]: -0.604 | z-score [10]: 0.29 (inactive) | composite z-score [11]: -0.598 | z-score [12]: -0.416 (inactive) | z-score [13]: -0.025 (inactive) | z-score [14]: 0.099 (inactive) | z-score [15]: 0.0046 (inactive) | composite z-score [16]: -0.564 | composite z-score [17]: -0.178 | composite z-score [18]: -0.526 | composite z-score [19]: -0.617 | composite z-score [20]: -0.108

COc1ccc(O[C@H]2C=C[C@@H](c3ccccc3)O[C@@H]2COC(=O)CCC(C)=NOCC[C@@H]2C=C[C@H](OC(C)=O)[C@@H](COC(C)=O)O2)cc1
composite z-score [1]: 0.545 | composite z-score [2]: -0.129 | composite z-score [3]: 0.151 | composite z-score [4]: 0.351 | composite z-score [5]: 0.612 | composite z-score [6]: 0.168 | z-score [7]: 0.213 | composite z-score [8]: 0.342 | composite z-score [9]: 0.193 | z-score [10]: 1.03 (inactive) | composite z-score [11]: -0.0096 | z-score [12]: -1.06 (inactive) | z-score [13]: 0.57 (inactive) | z-score [14]: 0.918 (inactive) | z-score [15]: 0.378 (inactive) | composite z-score [16]: 0.0903 | composite z-score [17]: -0.0736 | composite z-score [18]: 1.56 | composite z-score [19]: 0.43 | composite z-score [20]: 0.661
